HT1080 IDH1KD tx: HT-1080 IDH1 knockdown cell toxicity (counter line) | 360,000 compounds, 2% hits | HT-1080 IDH1 knockdown viability, ATP luminescence, 48 h | Potency, µM (top dose mostly 46.1 µM), without a hit: top-dose activity, negative = toxicity, usual class: cytotoxic;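 note: 0% = DMSO wells and -100% = cell-free medium wells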
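CellTiter-Glo luminescence after 48 h compound exposure at 37 degrees C of IDH1-knockdown HT-1080 cells in 5% FBS RPMI. %Activity scaled between DMSO wells and cell-free media wells, with curves fitted and assigned curve classes.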
HepG2 tox: counter-screen for TGF-b inhibitors: cytotoxicity in HepG2 cells; HepG2 CAGA-GFP viability, ATP luminescence, 18 h; Potency, µM (top dose mostly 46.1 µM), inactives show at the top dose activity change, negative = cytotoxicity, actives largely listed as cytotoxic; 410,000 compounds, 0.76% hits; AID 588856
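CellTiter-Glo luminescence gave cytotoxicity after 18 hours at 37 degrees C. The cells were HepG2 CAGA-GFP in 1% FBS DMEM, stimulated with 500 pg/mL TGF-beta after compound addition. %Activity was normalised to no-cell wells (complete cell-killing) and DMSO (no toxicity), and curves were fitted and classified.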
HT1080NT lethal: kills 2HG-producing HT-1080-NT fibrosarcoma cells; HT-1080-NT fibrosarcoma viability, CellTiter-Glo ATP luminescence, 48 h; Potency, µM (top dose mostly 46.1 µM), inactives show at the highest dose activity, negative = less viability, most hits filed as cytotoxic; 360,000 compounds, 1.6% hits; AID 686970;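 note: NT is the 2HG producing partner of a matched IDH1 knockdown line; 0% = DMSO-treated cells and -100% = media-only wells without cells; nearly all actives have a fitted effect of over 55% in size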
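HT-1080-NT fibrosarcoma cells (2HG-overproducing), 750 cells/well in RPMI with 5% FBS, dosed after 2 h and incubated 48 h at 37C. CellTiter-Glo luminescence normalized to DMSO and no-cell wells; concentration-response curves fitted and classed.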
S2 tox: viability counter-screen for ATXN expression inhibitors. S2 cells (HEK-293 line with an ATXN2-luciferase reporter) viability, CellTiter-Fluor protease fluorescence, 24 h. AID 651635. 400,000 compounds, 0.49% hits. Potency, µM (top dose mostly 56.7 µM), most hits filed as cytotoxic; note: nearly all actives have a fitted effect of over 40% in size
TGFb SMAD3 inh: blocks TGF-b signaling; HepG2 CAGA-GFP TGF-b/SMAD3 reporter, GFP fluorescence, 18 h; TGF-beta stimulated, 500 pg/mL final; 410,000 compounds, 1.2% hits; Potency, µM (titrated, usually from 46.1 µM), inactives show at the top dose activity, negative = inhibition, usual class: inhibitors; note: % is set by controls: 0 for no effect and ±100 for the full control effect; nearly all actives have a fitted effect of over 65% in size
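HEPG2 CAGA-GFP cells (1000/well, DMEM with 1% FBS) were pre-incubated 2 h at 37 degrees C, given compound by pin tool, then stimulated with TGF-beta at 500 pg/mL final for 18 h before per-cell GFP fluorescence imaging.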
ATXN2 expr inh: reduces ATXN2 reporter expression in HEK-293 cells | HEK-293 ATXN2-luciferase reporter, luminescence, 24 h | Potency, µM (top dose mostly 57 µM), inactives show top-dose activity change, negative = inhibition, hits mostly inhibitors | 360,000 compounds, 0.72% hits; note: % is set by controls: 0 for no effect and ±100 for the full control effect; nearly all actives have a fitted effect of over 55% in size
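ATXN2-luciferase reporter cells (luciferase flanked by upstream and downstream ATXN2 gene portions) were treated 24 h at 37 °C with compounds at up to 57 uM. SteadyGlo luminescence gave expression; GF-AFC fluorescence gave viability.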
Numbers without * were called inactive; i = inactive; ? = inconclusive; / = no result given; ! = not confirmed by another sample; [ ] = remark or other dose. The list is not random: actives were taken first. Their share in the collection is about 3.9%. Calls come from the whole dose curve; as a rule, active = well fitted curve in the direction sought with a large enough effect; inconclusive = small, poorly fitted or top-dose-only effect, or another doubt; inactive = no such curve, though single readings can be large; an effect the other way counts as inactive or inconclusive. Potency is the fitted concentration of half-maximal effect.

SMILES | HT1080 IDH1KD tx | HepG2 tox | HT1080NT lethal | S2 tox | TGFb SMAD3 inh | ATXN2 expr inh
Cc1ccc(Nc2nc(Cl)c(C=O)s2)cc1Cl | ? | 2% | 18µM* | / | 5% | 8%
COc1ccc(C2c3c(ncn(CCN4CCOCC4)c3=N)Oc3ccc4ccccc4c32)cc1OC (stereo not given) | 16µM*! | 14µM* | ? | / | ? | ?
CCn1c(=N)c(C(=O)NC)cc2c(=O)n3cccc(C)c3nc21 | -1% | -22% | -23% | / | ? | ?
CC(C)(C)n1[nH]c2c3c(ccc2c1=O)C(=O)c1ccccc1C3=O | ? | 6.3µM* | ? | ? | 10µM* | -21%
CC(C)CCn1c(N)c(S(=O)(=O)c2cccs2)c2nc3ccccc3nc21 | ? | -34% | 22µM* | ? | 16µM* | 18µM*
C[C@@H]1CCC(=O)N(CC[C@H](Sc2ccccc2)c2ccccc2)CC1 | -5% | -2% | -1% | ? | 18µM*! | -7%
NC(=O)SCC(=O)Nc1ccc(Cl)c(Cl)c1 | ? | -61% | -20% | i | 13µM* | ?
CCOc1ccc(CCNC(=O)Cn2nnc(-c3ccccc3)n2)cc1OCC | / | -12% | / | i | 1% | -7%
Fc1c(F)c(F)c(N/N=C/c2c[nH]c3ccccc23)c(F)c1F | -20% | -32% | -3% | ? | ? | -23%
CN(C)c1ccc(-c2[nH][nH]c(=O)c2NC(=O)c2ccc3ccccc3n2)cc1 | ? | -77% | ? | ? | ? | ?
COc1ccc2c(c1)OC(C)CN(CC(=O)NCc1cn[nH]c1-c1ccc(F)cc1)C2 (stereo not given) | / | / | / | i | / | /
CCc1ccc(-n2c(N3CCN(c4cccc(Cl)c4)CC3)nc3ccccc3c2=O)cc1 | / | -23% | / | / | -22% | /
O=C(/C=C/c1ccc(F)cc1)c1cc(Br)ccc1O | -1% | -32% | -4% | i | -20% | 18%
COc1ccc(CCC(C)=O)cc1 | / | / | / | i | / | 6%
Cc1c(C)c2cccnc2c2ncccc12 | 5.2µM* | -35% | 10µM* | ? | 10µM* | ?
Nc1ccc2c(c1)C(=O)c1ccccc1-2 | 15% | 6% | 15% | i | -11% | 30%
O=C(/C=C/c1ccccn1)c1cc(Cl)cc(Cl)c1O | ? | -30% | 16µM* | i | -25% | ?
CC(=O)OC[C@H]1O[C@@H](OC(C)=O)[C@H](OC(C)=O)[C@@H]1OC(C)=O | / | / | / | i | / | 6%
CN(C)Cc1csc(NC(=O)Nc2ccccc2Cc2ccccc2)n1 | ? | -6% | 15µM* | ? | 4% | -2%
COc1ccc(Cn2nc(-c3ccccc3)c(N3CCCCC3)cc2=O)cc1 | ? | 22µM* | ? | i | ? | -21%
C=CC[C@H](CC(=O)N(CCO)Cc1ccccc1)C(=O)N[C@@H](COC(=O)[C@@H](CC=C)Cc1ccc(F)cc1)Cc1c[nH]c2ccccc12 | ? | -49% | ? | 28µM* | ? | -23%
Cc1ccc(NC2=CC(=O)CC(c3ccccc3)C2)cc1 (stereo not given) | 2.9µM* | 14% | 2.9µM* | i | 6% | 4%
O=C(CCS(=O)(=O)c1nc(-c2ccc3c(c2)OCO3)cc(C(F)(F)F)n1)Nc1ccc(F)c(Cl)c1 | / | 13µM* | / | / | 20µM* | /
CCn1nc(-c2ccccc2)c(-c2ccccc2)c(C(=O)Nc2ccccc2C(N)=O)c1=O | / | -16% | / | / | -23% | /
CCn1c(=S)[nH]c2sc3c(c2c1=O)CCCC3 | ? | -47% | -20% | i | -14% | /
SMILES | HT1080 IDH1KD tx | HepG2 tox | HT1080NT lethal | S2 tox | TGFb SMAD3 inh | ATXN2 expr inh
COc1cc(/C=N/O)cc(Br)c1OC | 2% | 2% | 0% | i | -7% | -3%
Cc1ccc(CNC(=O)c2c[nH]n3c(=O)c(Cc4ccc(Cl)cc4)c(C)nc23)cc1 | / | 13µM* | / | i | ? | -22%
Cc1cc(OCC(=O)Nc2cc(-c3nc4ccccc4[nH]3)ccc2C)ccc1Cl | / | 11µM* | / | / | / | /
Cc1cc(C)c2cc(C(=O)N3CCC(N4CCCCC4)CC3)[nH]c2c1 | -29% | -7% | -15% | i | 11% | -13%
COc1ccc(NC(=O)c2cc(-c3ccccc3)on2)cc1 | -2% | -8% | 6% | i | 6% | /
Cc1cc(N2CCN(C)CC2)nc2ccc(NC(=S)NCCCN3CCc4ccccc4C3)cc12 | 16µM* | -23% | 18µM* | 18µM* | -6% | 32µM*
COCCN1CCc2nc(SCC(=O)Nc3ccc(C)c(Cl)c3)[nH]c(=O)c2C1 | / | -26% | / | i | -22% | 4%
Clc1ccc(-c2c[n+](Cc3ccc(Br)cc3)c3n2CCCCC3)cc1 | ? | -11% | ? | i | -15% | -33%
O=C(NCc1cccc(Cl)c1)C1Cc2c(-c3cccc(F)c3)ccnc2O1 (stereo not given) | ? | -23% | ? | i | -2% | -29%
COc1ccc(NC(=O)c2noc(C(C)C)c2[N+](=O)[O-])cc1 | ? | -16% | 23µM* | i | -9% | 11%
CCCN1CNc2c(c(=O)[nH]c(=S)n2CCc2cccc(OC)c2OC)C1 | 13% | / | 2% | / | / | /
O=C(NCCn1cc(SCc2cccc(F)c2)c2ccccc21)c1cccc(C(F)(F)F)c1 | / | -48% | / | ? | ? | 0%
CCc1ccc(C(=O)c2cn(Cc3ccc(F)cc3)c3cc(OC)c(OC)cc3c2=O)cc1 | / | -13% | / | 14µM* | ? | ?
CN(CC(=O)Nc1cccc(F)c1)C(=O)c1cccc(S(=O)(=O)N2CCN(c3ccc(F)cc3)CC2)c1 | ? | -29% | -22% | i | 13µM* | ?
Nc1nn(-c2ccccc2)c(N)c1N=Nc1ccccc1 | 16µM* | 2% | ? | i | ? | 75%
O=C(COc1ccccc1)N[C@@H]1c2ccccc2CC[C@@H]1OCc1ccccc1 | -2% | -16% | -2% | i | -27% | -3%
O=C(NCC(c1cccs1)N1CCOCC1)c1cc([N+](=O)[O-])ccc1Cl (stereo not given) | 8% | 9% | 10% | i | 0% | 3%
COc1ccc(/C=C2\CN(Cc3ccccc3)C/C(=C\c3ccc(OC)cc3)C2=O)cc1 | 23µM* | -2% | ? | ? | 11µM* | ?
